# Sampled rows, rich in hits. Any-hit rate of the full collection: about 7.3%.
# NPC1 prom act – activators of NPC1 promoter; Huh7 NPC1 promoter luciferase reporter, 24 h; Potency, µM (doses to about 9.22 µM), without a hit: top-dose activation, most hits filed as activators; 2.4% of 320,000 active; AID 485313; further: % of control where 0% means no effect; nearly all actives have a fitted effect of over 60% in size
#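 Readout is luciferase luminescence, reflecting NPC1 promoter activation in stably transfected Huh7 cells after 24 h compound exposure at 37 °C in reduced-serum medium with 10% FBS.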
# Rab9 prom act – activates the Rab9 promoter; Huh7 Rab9 promoter-luciferase reporter, luminescence, 24 h; Potency, µM (top dose mostly 9.22 µM), for inactives: at the highest dose activation, negative = inhibition, most hits filed as activators; 2.8% of 320,000 active; further: % of control where 0% means no effect; nearly all actives have a fitted effect of over 60% in size
#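 Promoter activation is measured as luciferase luminescence in Huh7 cells stably transfected with a Rab9 promoter–luciferase construct, following 24 h compound exposure at 37 °C and 10 min reagent incubation at ambient temperature.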
# uPA surface inh – blocks generation of uPA at the cell surface. Potency, µM (highest dose often 38.3 µM), for the others: at the top dose activity change, negative = inhibition, most hits filed as inhibitors. cell surface uPA generation assay, qHTS. 0.31% of 330,000 active; active means well fitted inhibition curve with a large enough effect; inconclusive means small, poorly fitted or top-dose-only effect; inactive means no such curve, though single readings can be large or run the other way; tested in mouse RAW 264.7 cells; further: on the % scale 0 is the no-effect control and ±100 the full control effect; nearly all actives have a fitted effect of over 55% in size
# FLuc counter – counter-screen for miR-21 project: firefly luciferase inhibitors or activators; P08659; 6.9% of 360,000 active; purified FLuc, Km substrates, luminescence inhibition; AID 588342; Potency, µM (highest dose often 57.5 µM), without a hit: at the top dose activity change, negative = inhibition, actives largely listed as inhibitors;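 further: plate controls were vehicle for no effect and reference inhibitor for full effect; nearly all actives have a fitted effect of over 55% in size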
# Target sequence (P08659 whole entry, looked up): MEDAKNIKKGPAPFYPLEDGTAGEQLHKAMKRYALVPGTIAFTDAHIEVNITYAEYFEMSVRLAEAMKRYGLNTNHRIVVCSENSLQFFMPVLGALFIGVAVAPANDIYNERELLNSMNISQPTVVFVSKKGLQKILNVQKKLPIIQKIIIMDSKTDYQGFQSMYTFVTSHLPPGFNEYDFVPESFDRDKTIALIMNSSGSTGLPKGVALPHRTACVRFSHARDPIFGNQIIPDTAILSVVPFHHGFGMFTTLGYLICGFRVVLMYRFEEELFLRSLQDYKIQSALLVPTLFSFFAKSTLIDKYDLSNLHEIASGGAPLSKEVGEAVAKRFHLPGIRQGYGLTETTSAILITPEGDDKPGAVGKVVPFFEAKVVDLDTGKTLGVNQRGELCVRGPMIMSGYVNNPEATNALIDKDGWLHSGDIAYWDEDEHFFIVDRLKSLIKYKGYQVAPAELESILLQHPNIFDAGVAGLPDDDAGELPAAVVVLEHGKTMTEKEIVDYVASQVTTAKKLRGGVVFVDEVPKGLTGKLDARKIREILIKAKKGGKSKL
#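 Biochemical qHTS of compounds, final roughly 60 µM downward over six points, against 10 nM purified firefly luciferase using Km concentrations of substrates (10 uM D-luciferin, 10 uM ATP) in Tris acetate pH 7.5 buffer; luminescence output.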
# ELG1 genotoxic – inducers of genotoxicity in HEK293T ELG1-luciferase cells; HEK293T ELG1-luciferase reporter, luminescence, 16 h; 1.3% of 330,000 active; Potency, µM (series often up to 46 µM), without a hit: top-dose activity change, positive = activation, actives largely listed as activators; further: % of control where 0% means no effect; nearly all actives have a fitted effect of over 60% in size
#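 HEK293T cells expressing luciferase-tagged ELG1 were treated with compound or DMSO for 16 hr at 37°C. Luciferase activity was then read after 30 min with ONE-Glo at room temperature; rising signal flags genetic stress.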
# SMN2 splice enh – enhancers of SMN2 splice variant expression. Potency, µM (top dose mostly 46.1 µM), without a hit: at the highest dose activity change, positive = activation, actives largely listed as activators. 2.8% of 210,000 active. HEK293 SMN2-luciferase splicing reporter, luminescence, 30-36 h; further: % of control where 0% means no effect; nearly all actives have a fitted effect of over 55% in size
#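 HEK293 cells carry an SMN2 minigene-luciferase reporter in which exon 7 inclusion puts luciferase in frame. Cells were seeded at 2000 cells/well, attached for 10-12 hours, then exposed to compounds for 30-36 hours at 37C before ONE-Glo luminescence.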
# An asterisk follows results filed as active; u = inconclusive; x = not tested or not shown; [ ] = another dose, or the depositor's remark. Unless noted, the call rests on the fitted dose curve; in most records, active means well fitted curve in the direction sought with a large enough effect; inconclusive means small, poorly fitted or top-dose-only effect, or another doubt; inactive means no such curve, though single readings can be large; an effect the other way counts as inactive or inconclusive. Potency means the concentration at half of the fitted maximal effect.
SMILES,NPC1 prom act,Rab9 prom act,uPA surface inh,FLuc counter,ELG1 genotoxic,SMN2 splice enh
O=C(CC1CCCCC1)Nc1ccc(-c2ccc3nncn3n2)cc1,-2%,2%,6%,-1%,7%,-14%
CC(=O)Nc1ccc(/C=C/c2nc3ccccc3o2)cc1,2.2µM*,0.45µM*,-7%,4.8µM*,u,x
CC(=O)c1cnc2cc(C)nn2c1C,-5%,3%,-1%,-2%,1%,-10%
O=C(O)c1ccc(N=Nc2c(-c3ccccc3)[nH]oc2=O)cc1,u,u,4%,11µM*,17%,x
O=C(Oc1ccccc1/C=C\C(=O)c1cc2ccccc2o1)c1ccccc1,4µM*,3.2µM*,-12%,17µM*,u,u
CCCCCCCC[n+]1cccc2c3ccccc3ccc21,-45%,-39%,0.89µM*,-4%,-9%,-72%
c1ccc(CNc2ccc3c(c2)ncn3C2CCCCC2)nc1,u,u,-16%,13µM*,11%,28%
Cc1cccc(NC(=O)CN2CCC(C(=O)c3ccc4c(c3)OCCO4)CC2)c1,-1%,-5%,-3%,6%,-8%,x
CCCc1cc(=O)oc2cc(OCC(=O)Nc3ccccn3)ccc12,3.5µM*,u,-9%,15µM*,21µM*,x
Cc1ccccc1C(=O)Nc1ccc(Cl)cn1,2.5µM*,3.5µM*,-10%,17µM*,10µM*,29%
O=C(Oc1ccc2c3c(c(=O)oc2c1)CCCC3)c1ccco1,-5%,-1%,2%,17µM*,1%,6%
CN(CCC#N)C(=O)CSc1ncnc2sc(-c3ccccc3)cc12,16%,20%,-5%,11µM*,-1%,-22%
CN(C(=O)c1ccc(NC(=O)C2CCCN(C(=O)OC(C)(C)C)C2)cc1)C1CCCC1 (stereo not given),x,x,2%,x,-2%,x
c1ccc(-c2csc(Nc3ccc4c(c3)OCCO4)n2)cc1,x,x,3%,0.54µM*,x,4µM*
CCc1ccc(NC(=O)CSc2nnc(-c3cc4occc4n3C)n2-c2ccccc2C)cc1,x,x,x,1%,x,x
CCc1ccc(-c2ccc(SCC(=O)Nc3nnc(C)s3)nn2)cc1,2.2µM*,1.3µM*,-8%,0.3µM*,u,13µM*
NC(=S)N/N=C/c1ccc(-c2cccc([N+](=O)[O-])c2)o1,4%,3%,3%,u,-11%,-12%
CCN(C(=O)CSc1nc2ncccc2[nH]1)c1ccc(C(C)C)cc1,x,x,x,-5%,x,-14%
CCN(CC)S(=O)(=O)c1cccc(NC(=O)COC(=O)CNC(=O)c2cccc(F)c2)c1,-1%,-6%,-13%,-4%,1%,x
CCOC(=O)c1ccc(NC(=O)Cc2noc3ccc(C)cc23)cc1,x,x,x,8.5µM*,x,x
O=C(c1cc2ccccc2o1)c1cccs1,3.5µM*,2.8µM*,-5%,11µM*,16%,u
Cc1cc(C(=O)Nc2ccc(Cl)cc2)c(C)n1-c1ccccc1,-24%,-28%,-14%,0.048µM*,u,x
Cc1nonc1NC(=O)CSc1ccccn1,-1%,3%,1%,0%,-1%,x
COc1ccc(C(=O)Nc2nc(C)c(C)s2)cc1OC,u,u,2%,13µM*,u,u
O=C(CCCN1C(=O)S/C(=C\c2ccccc2)C1=O)NNC(=O)c1ccccc1O,-23%,-33%,1%,u,-8%,-43%
SMILES,NPC1 prom act,Rab9 prom act,uPA surface inh,FLuc counter,ELG1 genotoxic,SMN2 splice enh
CC1(O)/C=C\C=C(\CO)C2CC(C)(C)C2(O)CC1 (stereo not given),x,x,x,x,x,-2%
O=C(Nc1ccc(F)c(Cl)c1)C1CCN(S(=O)(=O)c2ccc3c(c2)CCCN3C(=O)C2CCC2)CC1,x,x,x,4%,x,x
Cc1cc(NC(=O)c2cc(CC(C)C)on2)no1,2%,3%,-19%,11µM*,13µM*,21%
Cc1nn2c(=O)cc(COC(=O)c3ccc(NC(=O)c4ccc(C(C)(C)C)cc4)cc3)nc2s1,x,x,x,-14%,x,x
O=C(CCC(=O)c1cccs1)OCC(=O)c1ccccc1F,5%,9%,-11%,19µM*,3%,x
COc1ccc(/C=C/C(=O)NC2CCCCC2C)cc1 (stereo not given),2%,20%,0%,-18%,-3%,x
COc1ccc(/C=C/C(=O)OCC(=O)NC2CC2)c(OC)c1,x,x,0%,x,1%,x
CCOC(=O)c1ccc(NC(=O)Nc2cc3c(cc2N2CCCC2)n(C)c(=O)n3C)cc1,x,x,x,-1%,x,14%
O=C(Nc1ccc(CN2CCOCC2)cc1)c1ccc(Cl)cc1,u,u,-1%,17µM*,u,x
O=C(Nc1nc2ccccc2[nH]1)c1ccc(OC(F)F)cc1,0.13µM*,0.28µM*,-17%,0.54µM*,1.5µM*,x
COC(=O)c1ccc(N2C(=O)Cc3cc(OC)c(OC)cc3C2c2ccc(F)cc2)cc1 (stereo not given),x,x,x,0%,x,11%
O=C(CCCOc1ccccc1)N1CCCCC1,0.5µM*,u,2%,1.5µM*,0.46µM*,2.5µM*
O=c1c2ccccc2nc2n1CCC2,0%,2%,0%,u,3%,-10%
COc1ccc(-c2csc3nc(-c4cccnc4)nc(N4CCC(C(N)=O)CC4)c23)cc1OC,-1%,-3%,3%,2%,-2%,14µM*
Cc1cc(C)nc(NS(=O)(=O)c2ccc(NC(=O)COc3ccc(C(C)(C)C)cc3)cc2)n1,x,x,x,11µM*,x,-9%
O=C(Nc1ccc(Br)cc1)c1cc2ccccn2n1,0.56µM*,0.32µM*,-21%,0.95µM*,u,x
COc1cc(NC(=O)c2cc3ccccc3o2)c(OC)cc1Cl,15%,29%,13%,0%,9%,-13%
Clc1cccc(-c2cc3nc4c(c(N5CCN(c6cnccn6)CC5)n3n2)CCCC4)c1,-1%,9%,9%,12µM*,-1%,-60%
CCc1ccc(C(=O)CN(C#N)c2nc(C)cc(C)n2)cc1,8%,3%,3%,u,-1%,-16%
Cn1c(=O)c2c(SCc3ccccc3)nc(C3CC3)nc2n(C)c1=O,-1%,9%,5%,-1%,4%,x
Cc1cccc(-c2cc(C(=O)N/N=C/c3cccnc3)c3ccccc3n2)c1,x,x,-2%,x,x,x
Cc1ccc(CSCc2nc3ccccc3[nH]2)cc1,10%,4%,5%,u,-2%,-17%
CCOC(=O)c1cccc(NC(=O)C2Cc3ccccc3N2C(=O)c2ccccc2)c1 (stereo not given),x,x,x,-5%,x,x
OCC1O[C@H](Oc2ccc(O)cc2)C(O)C(O)C1O (stereo not given in full),x,x,x,x,x,-12%
CCc1ccc(NC(=O)CCc2nnc3n(C)c(=O)c4sccc4n23)cc1,x,x,x,1%,x,-3%
CCCc1[nH]n(-c2nc3ccccc3s2)c(=O)c1C=NCCCOC,13%,5%,-4%,-16%,7%,x
Cc1ccc(CSc2nnc(NC(=O)C3=COCCO3)s2)cc1,10%,3%,-4%,27µM*,9%,x
